Our source for the growth inhibition values is PubChem BioAssay (NCI).

Assay [1] is described as follows: NCI Yeast Anticancer Drug Screen. Data for the rad50 strain (AID 155).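 Note: 0% = growth of vehicle-only cultures of the same strain.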 Particulars: S. cerevisiae rad50 strain growth inhibition; at 50.0 µM; stronger effect = higher value. The essentials:
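Inhibition values express reduced yeast growth in compound-treated cultures relative to vehicle-treated controls.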

Assay [2] is described as follows: NCI Yeast Anticancer Drug Screen. Data for the mec2-1 strain (AID 157). Particulars: S. cerevisiae mec2-1 strain, at 50.0 µM, stronger effect = higher value. In short, it runs like this: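 Compounds were applied to mec2-1 yeast cells. Their growth was then compared with that of vehicle-treated cultures to give growth inhibition.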
Assay [3] is described as follows: NCI Yeast Anticancer Drug Screen. Data for the sgs1 mgt1 strain (AID 161).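 Note: 0% = growth of cultures given vehicle only.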 Particulars: S. cerevisiae sgs1 mgt1 strain, at 50.0 µM, stronger effect = higher value. In short, it runs like this: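 Percent growth inhibition was derived by comparing compound-exposed mutant yeast with vehicle-exposed cultures. The strain carries alterations in DNA damage repair.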
Assay [4] can be described thus: NCI Yeast Anticancer Drug Screen. Data for the cln2 rad14 strain (AID 165).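 Note: 0% = growth equal to vehicle treated cultures.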 Particulars: S. cerevisiae cln2 rad14 strain, at 50.0 µM, stronger effect = higher value. In short, it runs like this:
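Strain: cln2 rad14 yeast, altered in cell cycle control and DNA damage repair. Read-out: growth inhibition vs vehicle.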

A short description of assay [5]: NCI Yeast Anticancer Drug Screen. Data for the bub3 strain (AID 167). Particulars: S. cerevisiae bub3 mutant strain, at 50.0 µM, stronger effect = higher value. The essentials:
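Steps: expose the mutant yeast strain to compound; grow alongside vehicle-treated cultures; measure growth; express inhibition against the vehicle cultures.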

Assay [6] is described as follows: NCI Yeast Anticancer Drug Screen. Data for the mlh1 rad18 strain (AID 175). Particulars: S. cerevisiae mlh1 rad18 strain growth inhibition; at 50.0 µM; stronger effect = higher value. In short, it runs like this: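 A repair-deficient yeast strain is exposed to test compound, and growth is scored relative to vehicle-treated controls.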

About 79,000 compounds went through this panel and 15% of them were active in at least one assay; those are over-represented in the sample as a whole. Unmarked numbers belong to inactive results. The source made the active and inactive calls. Cut-off read from the data, not from the text of the source: active = growth inhibition above about 70%; inactive = the rest.

Take `CCOc1c(N=Nc2ccc([N+](=O)[O-])cc2)c(C)nn1C(N)=S`: the growth inhibition in assay [1] was -8%; in assay [2], 8.05%; in assay [3] it was 15.3%; in assay [4], -27.4%; in assay [5], 13.1%; in assay [6] it was 15.9%.

With `CCCCCCP(=O)(CCCCCC)C1CCCCC1`, the growth inhibition was 98.1% (active) in assay [1]; 99.5% (active) in assay [2]; 99.3% (active) in assay [3]; 97.6% (active) in assay [4]; 99% (active) in assay [5]; 99% (active) in assay [6].

For the compound `COCCCNc1nc(N)c(C#N)c(C#N)c1C#N`, the growth inhibition in assay [1] was 4.3%; in assay [2], -6.15%; in assay [3], 2.85%; in assay [4], 3.45%; in assay [5], 19.3%; in assay [6] it was 22.2%.

With `O=C(O)/C=C/C=C/c1ccc(Cl)cc1`, the growth inhibition is 7.25% in assay [1]; 23.4% in assay [2]; 4.3% in assay [3]; -14% in assay [4]; 10.4% in assay [5]; -1.95% in assay [6].

Take `CCSC1(SCC)C(=O)OC2=C(CCCCC2)C1N(C)c1ccccc1` (stereo unspecified): the growth inhibition in assay [1] was -15.2%; in assay [2] it was -12.7%; in assay [3], -14.4%; in assay [4], -22.6%; in assay [5], 1.1%; in assay [6], -12.7%.

In the case of `O=C(CC1CCCCC1)OCC1CCCO1` (stereo unspecified), the growth inhibition is -7.1% in assay [1]; -25.6% in assay [2]; -18.4% in assay [3]; -4.15% in assay [4]; -6.95% in assay [5]; 4.55% in assay [6].

Consider `O=C1Nc2ccc3c4c(ccc1c24)CC3`, for which the growth inhibition in assay [1] was 10.3%; in assay [2] it was -0.8%; in assay [3], -0.3%; in assay [4] it was -6.1%; in assay [5], 10.7%; in assay [6] it was 16.8%.

Regarding `CC1(C)NC(c2ccccc2)c2ccsc2-n2cccc21` (stereo unspecified), the growth inhibition in assay [1] is -27.7%; in assay [2], -29.7%; in assay [3], -15.7%; in assay [4], 18.9%; in assay [5], -9.85%; in assay [6] it was -8.6%.

Turning to `COc1ccc(NC(=S)NC(=O)c2ccccc2)cc1OC`, the growth inhibition in assay [1] was 31.8%; in assay [2] it was 4.15%; in assay [3], 21.9%; in assay [4] it was 3%; in assay [5] it was -1.2%; in assay [6] it was 15.4%.

With `CCC(=O)/C=C/c1ccccc1O`, the growth inhibition in assay [1] was 11.6%; in assay [2] it was 9.55%; in assay [3] it was 31.4%; in assay [4] it was 17.4%; in assay [5], 20.4%; in assay [6] it was 13.3%.

Take `COC1NC(=O)Oc2ccccc21` (stereo unspecified): the growth inhibition in assay [1] is -6.25%; in assay [2] it was 29.5%; in assay [3], -8.95%; in assay [4] it was -3.3%; in assay [5], -12.5%; in assay [6], -19.4%.

`COc1cccc(C2c3cc4c(cc3OC(N3CCCCC3)C2C)OCO4)c1OC` (stereo unspecified): the growth inhibition in assay [1] is 33.1%; in assay [2] it was 30.8%; in assay [3], 46.4%; in assay [4], 19.8%; in assay [5], 63%; in assay [6], 61.8%.

On to `Cc1ccc2nc(C(O)C(O)C(O)CO)[nH]c2c1` (stereo unspecified), for which the growth inhibition in assay [1] is -11.3%; in assay [2], -14.9%; in assay [3] it was 10.7%; in assay [4], -11.6%; in assay [5] it was -25.7%; in assay [6] it was -12.7%.

`O=C1C=CC(=O)C2C1C21C2CCCC(C2)C2CCCC1C2` (stereo unspecified): the growth inhibition in assay [1] was -11.2%; in assay [2], 16.3%; in assay [3], 4.05%; in assay [4], -23%; in assay [5], -0.65%; in assay [6] it was 20.1%.

As for `COc1cc(C2C3=C(COC3=O)Oc3cc4c(cc32)OCO4)cc(OC)c1OC(C)=O` (stereo unspecified), the growth inhibition in assay [1] was -15.5%; in assay [2], -22.9%; in assay [3], 1.55%; in assay [4], 16.1%; in assay [5], -8.3%; in assay [6] it was -2.5%.

In the case of `CCOC(=O)C1=CC(C)(C(=O)OCC)Nc2c(nc(SC)n(C)c2=O)N1` (stereo unspecified), the growth inhibition in assay [1] was -19.4%; in assay [2], -21.2%; in assay [3] it was -16.3%; in assay [4], 16.8%; in assay [5], -1.55%; in assay [6], 14.2%.

Take `COc1cc(/C=C/C(=O)O)cc(OC)c1O`: the growth inhibition in assay [1] is 5.65%; in assay [2], -5.05%; in assay [3], -22.9%; in assay [4], 23.1%; in assay [5] it was 10.8%; in assay [6], 16.5%.

As to `COc1ccc(N(CN2C(=O)CCC2=O)CS(=O)(=O)c2ccc(Cl)cc2)cc1`, the growth inhibition is 16.6% in assay [1]; 0.2% in assay [2]; 11.5% in assay [3]; 14.9% in assay [4]; -3.75% in assay [5]; -16.4% in assay [6].

In the case of `c1ccc2cc3c(cc2c1)OP1(=NP2(=NP4(=N1)Oc1cc5ccccc5cc1O4)Oc1cc4ccccc4cc1O2)O3`, the growth inhibition is 67.7% in assay [1]; 28.1% in assay [2]; 33.6% in assay [3]; 18.8% in assay [4]; 15.7% in assay [5]; 12.6% in assay [6].

Turning to `COc1ccccc1C(O)(c1ccccc1)C(O)(c1ccccc1)c1ccccc1OC` (stereo unspecified), the growth inhibition is -20.1% in assay [1]; 2.65% in assay [2]; -20.2% in assay [3]; 15.6% in assay [4]; -5.65% in assay [5]; -4.2% in assay [6].

`CSC(N)=Nc1c(C)cccc1C`: the growth inhibition was 3.55% in assay [1]; 22.9% in assay [2]; 5.35% in assay [3]; -4.1% in assay [4]; 2.9% in assay [5]; -16.7% in assay [6].
